An excerpt weighted towards active compounds, which were near 21% of everything screened.
Pf growth 48h: Primary qHTS for delayed death inhibitors of the malarial parasite plastid, 48 hour incubation; Potency, µM (titrated, usually from 28.7 µM), inactives show top-dose activity change, negative = inhibition, most hits filed as inhibitors; 310,000 compounds, 5.9% hits; AID 504832, 2011; P. falciparum luciferase growth in erythrocytes, 48 h; note: potency is the fitted concentration of half-maximal effect; % is set by controls: 0 for no effect and ±100 for the full control effect
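Compounds are pin-transferred into medium, infected erythrocytes (2% hematocrit, 0.1% parasitemia final) are added, and plates sit one parasite generation at 37 C in 5% CO2. Detection reagent is then added and luminescence measured.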
Pf growth 96h: Primary qHTS for delayed death inhibitors of the malarial parasite plastid, 96 hour incubation. P. falciparum luciferase reporter growth, 96 h. 320,000 compounds, 6.9% hits. Potency, µM (top dose mostly 28.7 µM), for inactives: at the highest dose activity change, negative = inhibition, most hits filed as inhibitors. AID 504834, 2011; note: potency is the fitted concentration of half-maximal effect; % is set by controls: 0 for no effect and ±100 for the full control effect
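Parasite growth measured via integrated firefly luciferase reporter in P. falciparum. Infected erythrocytes at 2% hematocrit, 0.05% parasitemia final were treated 96 hours at 37 C under 5% CO2, and luminescence was read.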
Shiga toxin inh: A qHTS for Small Molecule Inhibitors of Shiga Toxin. inhibition, % at 38.7 µM. 290,000 compounds, 9.2% hits. Vero cells, Shiga toxin protein synthesis inhibition reporter. AID 2315, 2010; in the data active = inhibition mostly above about 28%, no sharp cut-off; inactive = mostly below about 43%; note: 0% is about no effect
CHX counter: Cycloheximide Counterscreen for Small Molecule Inhibitors of Shiga Toxin; AID 2314, 2010; max response, %; 300,000 compounds, 12% hits; cell reporter, cycloheximide protein synthesis inhibition counterscreen; in the data active = max response mostly above about 13%, no sharp cut-off; inactive = mostly below about 14%; note: read at 38.3 µM for the half of the compounds with a filed dose; 0% is about no effect
Numbers without * were called inactive; i = inactive; ? = inconclusive; nt = not tested or not shown; [ ] = another dose, or the depositor's remark. Unless noted, calls come from the whole dose curve; as a rule, active = well fitted inhibition curve with a large enough effect; inconclusive = small, poorly fitted or top-dose-only effect, or another doubt; inactive = no such curve, though single readings can be large or run the other way.

SMILES | Pf growth 48h | Pf growth 96h | Shiga toxin inh | CHX counter
CCN(CC)S(=O)(=O)c1cc(NC(=O)C2CC(=O)N(Cc3ccccc3)C2)ccc1Cl (stereo not given) | 10µM* | ? | nt | nt
CCOC(=O)C1CCN(C(=O)CCc2c(C)nc3c(-c4ccc(F)cc4)c(C)nn3c2C)CC1 | nt | 10µM* | -12 | -1
COc1cc(CN(C)CC2CCCN(CCc3cccc(C(F)(F)F)c3)C2)ccc1O (stereo not given) | 2.9µM* | ? | 5 | 1
CC(Sc1ccc(Cl)cc1)C(=O)N(C)CC(=O)Nc1ccc(N2CCOCC2)cc1 (stereo not given) | -2% | 0% | nt | nt
Cc1ccc(C2=NOC(C)(c3nnc(-c4ccc(Cl)cc4)o3)C2)cc1 (stereo not given) | -3% | 22% | -5 | -2
COc1ccc(N2CCN(C(=O)CSc3ncccc3-c3nc4ccccc4[nH]3)CC2)cc1 | -17% | ? | 24 | 21*
O=C(CCC(=O)N1CCOc2ccccc21)Nc1ccccc1Br | 11% | 29% | -5 | 1
COc1ccc(C)cc1NC(=O)CN(C)C1CCCCC1 | ? | ? | -7 | -4
O=C(NCc1ccc(OC(F)(F)F)cc1)C1CC(c2c(Cl)cccc2Cl)=NO1 (stereo not given) | 1.3µM* | 36% | -3 | -3
CN(C)c1ccc(/C=C2\CCC/C(=C\c3ccccc3)C2=O)cc1 | ? | ? | 22 | 16
COc1cc(OC)cc(C(=O)NC(c2ccccc2)c2ccccc2)c1 | ? | 12µM* | -19 | -1
CC1(S(=O)(=O)O)CC(=O)c2ccccc2C1=O (stereo not given) | 15µM* | 1.7µM* | 13 | 11
COc1cccc(CC2(CO)CCCN(Cc3sc(N4CCCC4)nc3Cl)C2)c1 (stereo not given) | ? | 15µM* | 11 | -1
S=c1[nH]nc(COc2ccc(Cl)cc2)o1 | -36% | 28% | 10 | 11
Cc1ccc(/C=C/C(=O)Nc2ccc(S(=O)(=O)Nc3cc(C)nc(C)n3)cc2)cc1 | 3% | 19% | -6 | 8
CC(=O)[C@H]1[C@@H]2C(=O)N(c3cccc(Cl)c3)C(=O)[C@@H]2[C@H]2c3ccccc3C=CN21 | ? | 3% | 13 | 11
COc1ccc(Br)cc1S(=O)(=O)n1ccnc1C | -7% | 94% | -7 | 2
CC1(C)Cc2nc3sc(C(N)=O)c(N)c3cc2CO1 | 38% | 48% | 31 | 31*
O=C(Nc1cccc2c1CCCC2)c1ccncc1 | 21% | ? | 9 | -2
Cc1ccc(NC(=O)c2cc(=O)c3ccccc3o2)c(C)c1 | 76% | 3% | -4 | 2
CC(=O)Nc1cccc(NC(=O)CSc2nc(=O)n(CCN3CCOCC3)c3c2CCCC3)c1 | 6% | -3% | nt | nt
O=C1NC(c2ccc(Br)cc2)Nc2sc3c(c21)CCC3 (stereo not given) | 5% | 19% | 23 | 15
Cc1ccnn1CCC(=O)O | 32% | 78% | -1 | -2
O=C(Nc1nc2ccccc2[nH]1)c1cc(F)cc(F)c1 | -33% | -5% | 67* | 67*
CN(C)C(CNC(=O)CCc1c[nH]c2ccccc12)c1ccccc1 (stereo not given) | 23% | 20% | 4 | 0
SMILES | Pf growth 48h | Pf growth 96h | Shiga toxin inh | CHX counter
CN(C)CCCNC(=S)Nc1ccc(-c2ccccc2)cc1 | ? | ? | -5 | 1
Cc1ccccc1Cn1cc(NC(=O)c2nn(C)cc2Cl)cn1 | 36% | -29% | 28* | 17
CCOC(=O)C1(Cc2cccc(Cl)c2)CCCN(C(=O)CCOC)C1 (stereo not given) | -4% | 5% | 18 | 13*
CC(=O)CSc1ncnc2c1cnn2-c1ccccc1 | 156% | -10%[5.75 µM] | 91* | 36*
CCC1CCCCN1C(=O)CCCOc1ccccc1 (stereo not given) | nt | 89% | 47 | 44*
Cc1ccc2c(N)c(C(=O)N(c3ccccc3)c3ccccc3)sc2n1 | 9.3µM* | ? | -13 | 13
Cc1ccc(/C(N)=N/OC(=O)C(C)c2ccc([N+](=O)[O-])cc2)cc1 (stereo not given) | -3% | 13% | 19 | -5
CC(C)(C)C1CCc2c(sc(NC(=O)CSc3ncn[nH]3)c2C#N)C1 (stereo not given) | -27% | -22% | 21 | 14*
COc1ccc(CN2CCNC(=O)C2CC(=O)N(C)Cc2ccon2)c(F)c1 (stereo not given) | 8% | 81% | -38 | -2
Cc1cc(OCC(O)CN2C(C)CCCC2C)ccc1C(C)C (stereo not given) | 9.3µM* | ? | 8 | -5
c1ccc(CO/N=C(\c2ccc(C3CC3)nc2)C2CC2)cc1 | 0% | ? | 22 | 2
Cc1cccc(CSc2nnc([C@@H]3CCCN3C(=O)OC(C)(C)C)o2)c1 | ? | ? | -3 | -3
CCC[C@@H]1C[C@@H](C(=O)NC(C(C)Cl)[C@H]2O[C@H](SC)[C@H](O)[C@@H](O)[C@H]2O)N(C)C1 (stereo not given in full) | ? | 0.0033µM* | -5 | -5
COc1ccc2[nH]c(=O)c(C(c3nnnn3C(C)(C)C)N(Cc3ccco3)CC3CCCO3)cc2c1 (stereo not given) | 9.3µM* | 5.9µM* | -9 | 8
